Consider 34 molecules from PubChem BioAssay (EPA / NIEHS).

Assay [1] in a line: CCTE_Shafer_MEA_acute_spike_number: CCTE's Neural Acute Assay for Total Number of Spikes, Shafer Lab (AID 2284008). In outline:
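Cortical neurons from rat, matured to DIV 13 or 15 on microelectrode arrays, are recorded at 37 C before and during 40-min exposure to 0.03-40 uM compound. Wells need >/= 10 active electrodes.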

Assay [2] in a line: CCTE_Shafer_MEA_acute_firing_rate_mean: CCTE's Neural Acute Assay for Mean Firing Rate, Shafer Lab (AID 2284009).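 Further: analyzed for loss of signal so actives lower firing rate relative to DMSO.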 In outline: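 Spontaneous spiking of primary rat cortical networks, DIV 13/15, 37 C. Compound 0.03-40 uM, n ≥3 wells; 40 min baseline vs 40 min treated. Endpoint fitted in loss-of-signal direction against DMSO.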
The nature of assay [3]: CCTE_Harrill_HTTr_Viability_MCF7: CCTE's 6-hour Cell Viability Assessment for the High-Throughput Transcriptomics (HTTr) Platform, in MCF-7 cells cultured in DMEM + 10% fetal bovine serum, Harrill Lab (AID 2284010). The method in brief: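 Propidium iodide exclusion, imaged by high-content analysis, gauged viability after a six-hour exposure across eight concentrations. Cells were MCF-7 grown in DMEM with 10% fetal bovine serum; fits run in both directions against DMSO.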

Assay [4] in a line: CCTE_Harrill_HTTr_Apoptosis_MCF7: CCTE's 6-hour Apoptosis Assessment for the High-Throughput Transcriptomics (HTTr) Platform, in MCF-7 cells cultured in DMEM + 10% fetal bovine serum, Harrill Lab (AID 2284011). The method in brief:
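Cells are dosed with test chemicals at eight concentrations and imaged 6 hours later for caspase-3/7 activity using a green fluorogenic detection reagent. Activity is fitted in both directions against DMSO controls.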

Assay [5] in a line: CCTE_Harrill_HTTr_CellCount_MCF7: CCTE's Cell Proliferation Assessment for the High-Throughput Transcriptomics (HTTr) Platform, Harrill Lab (AID 2284012; active means hit-call score of the fitted dose curve at least 0.9, where 1 is the maximum;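 further: cells exposed to compound for six hours; intended direction is loss of nuclei count meaning fewer cells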). The method in brief: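 Cell count from high-content imaging of Hoechst-labeled nuclei serves as viability/growth readout. Chemicals were applied to MCF-7 cells in eight concentrations for six hours, with fitting in both directions relative to DMSO.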

The nature of assay [6]: CCTE_Shafer_MEA_acute_burst_number: CCTE's Neural Acute Assay for Single-Electrode Bursts, Shafer Lab (AID 2284013). In outline:
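Burst totals were derived with adaptive spike detection (8x rms threshold) on filtered signals from rat cortical cultures; change relative to pre-treatment baseline after 40-min compound exposure (0.03-40 uM) was fitted in the negative direction against DMSO.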

Assay [7] is described as follows: CCTE_Shafer_MEA_acute_burst_duration_mean: CCTE's Neural Acute Assay for Mean Burst Duration, Shafer Lab (AID 2284014).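 Further: hits are decreases in mean burst duration relative to DMSO controls.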 The method in brief:
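Acute exposure of mature rat cortical networks (DIV 13 or 15) grown on microelectrode arrays to 0.03-40 uM compound. Mean burst duration compared with the 40-min pre-dose baseline over a 40-min post-dose recording at 37 C.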

The nature of assay [8]: CCTE_Shafer_MEA_acute_per_burst_spike_number_mean: CCTE's Neural Acute Assay for Average Number of Spikes Per Burst, Shafer Lab (AID 2284015).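 Further: hits are decreases in mean spikes per burst versus baseline.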 The method in brief:
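Percent change in mean spikes per single-electrode burst is compared between a 40 min baseline and a 40 min recording with compound (0.03-40 uM). Cultures were rat cortical neurons on MEA plates at DIV 13 or 15, recorded at 37 C, with DMSO as the negative control.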

Assay [9] is described as follows: CCTE_Shafer_MEA_acute_interburst_interval_mean: CCTE's Neural Acute Assay for Mean Interburst Interval, Shafer Lab (AID 2284016).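 Further: percent change of mean interburst interval versus each well's own pre-dose baseline; curves fitted for decrease in interburst interval relative to DMSO.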 In outline:
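Percent change in mean single-electrode interburst interval was calculated per well from 40 min recordings before and after compound (0.03-40 uM). Recordings were made at 37 C on rat cortical cultures at DIV 13 or 15, with spikes detected at 8x rms threshold.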

The nature of assay [10]: CCTE_Simmons_MITO_basal_resp_rate: CCTE's HepG2 Seahorse XF Respirometric Screening Assay at Basal Respiratory State, Simmons Lab (AID 2284001). To be noted: actives raise or lower the signal. The method in brief:
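Readout is oxygen consumption rate after test compound injection, measured by Seahorse XF in HepG2 cells. Seven concentrations from 125 nM up to 100 uM final are tested, and activity in either direction is fitted against DMSO.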

The nature of assay [11]: CCTE_Simmons_MITO_max_resp_rate: CCTE's HepG2 Seahorse XF Respirometric Screening Assay at Maximal Respiratory State [uncoupled], Simmons Lab (AID 2284002). To be noted: actives raise or lower the signal. In outline:
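Maximal respiration in HepG2 cells is recorded as OCR by Seahorse XF following FCCP injection. Compounds span 125 nM–100 uM final; activity is called in either direction against DMSO.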

Assay [12] in a line: CCTE_Simmons_MITO_inhib_resp_rate: CCTE's HepG2 Seahorse XF Respirometric Screening Assay at Inhibited Respiratory State [full ETC block], Simmons Lab (AID 2284006). The note with it: actives raise or lower the signal. The method in brief: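 This endpoint is the respiration rate remaining after rotenone/antimycin A block, in HepG2 cells on a Seahorse XF96. Chemicals spanned 125 nM–100 uM final, in three biological replicates. OCR was read every 6 minutes for 72 minutes and compared with DMSO vehicle.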

Assay [13] in a line: CCTE_Simmons_MITO_viability: CellTiter-Glo Viability Assessment for CCTE's HepG2 Seahorse XF Respirometric Screening Assay [post-hoc], Simmons Lab (AID 2284007; active means hit-call score of the fitted dose curve at least 0.9, where 1 is the maximum). The method in brief: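 Luciferase-coupled ATP read-out after the Seahorse run: HepG2 cells treated 90 minutes with test chemical, 7-point series of 125 nM–100 uM final, in triplicate biological runs. Vehicle DMSO; dichlone as positive control over 8 concentrations.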
(In general: In ATP-based viability assays light output follows the ATP content of the culture.)

Results filed as inconclusive are left out. Activity calls are given as the source filed them. How the source made its calls, unless noted: active means hit-call score of the fitted dose curve at least 0.9, where 1 is the maximum; inactive means score below 0.9.

Regarding `c1cc(-c2ccncc2)ccn1`, the result in assay [1], in assay [2], in assay [3], in [4], in assay [5] and in assay [6] was inactive. The call in [7], in assay [8] and in [9] was inactive.
For the molecule `Clc1cc(Cl)c(Cl)cc1Cl`, the outcome in [1], in assay [2], in [3], in [4], in [5] and in [6] was inactive. The call in assay [7], in assay [8] and in assay [9] was inactive.
Turning to `CC(=O)OCCOCCOCCOC(C)=O`, the result in assay [3] and in [4] was inactive.
Turning to `Nc1nc(N)c2nc(CNc3ccc(C(=O)N[C@@H](CCC(=O)O)C(=O)O)cc3)cnc2n1`, the molecule was called inactive in [1], in assay [2], in [6], in [7], in assay [8] and in assay [9].
With `C=CCOC(=O)c1ccccc1C(=O)OCC=C`, the AC50 (in general, the concentration at which the activity in the assay is half-maximal) in assay [10] is 36.2 µM (active). The call in assay [11], in assay [12], in [13], in assay [1], in assay [2] and in assay [3] was inactive. For the same molecule, the outcome in [4], in assay [5], in assay [6], in assay [7], in [8] and in assay [9] was inactive.
As to `C=CCc1ccc(O)c(OC)c1`, the molecule was called inactive in [1], in assay [2], in assay [3], in assay [4], in assay [5] and in [6]. In addition, the outcome in assay [7], in assay [8] and in [9] was inactive.
On to `O=[N+]([O-])C(CO)(CO)CO`, for which the outcome in [3], in assay [4] and in assay [5] was inactive.
Consider `CCNc1cccc(C)c1`, for which the result in assay [3], in assay [4] and in assay [5] was inactive.
For `O=c1[nH]cc(F)c(=O)[nH]1`, the outcome in [3], in [4] and in [5] was inactive.
On to `CCc1c(C(=O)NN2CCCCC2)nn(-c2ccc(Cl)cc2Cl)c1-c1ccc(Br)cc1`, for which the outcome in assay [3], in assay [4] and in assay [5] was inactive.
In the case of `CCCCN(CCCC)CCCC`, the result in [3] and in assay [4] was inactive.
For `NC(=O)Cn1c(=O)cc(CCN2CCN(c3nccc4sccc34)CC2)c2ccc(F)cc21`, the outcome in [3], in assay [4] and in assay [5] was inactive.
In the case of `CCCCCCCCCCCC(=O)OC`, the outcome in [3], in assay [4] and in assay [5] was inactive.
Take `C[C@]12C=CC(=O)C=C1CC[C@@H]1[C@@H]2C(=O)C[C@@]2(C)[C@H]1CC[C@]2(O)C(=O)CO`: the outcome in [3], in assay [4] and in [5] was inactive.
Regarding `COC(=O)c1ccc(O)cc1`, the result in [3], in [4] and in assay [5] was inactive.
For the molecule `Nc1ccc(S(=O)(=O)c2ccc(N)cc2)cc1`, the outcome in assay [3], in [4] and in assay [5] was inactive.
Take `CC(C)c1ccc(C(=O)N=C(N)N)cc1S(C)(=O)=O`: the result in [3], in assay [4] and in assay [5] was inactive.
With `CC1(C)NC(=O)NC1=O`, the outcome in [3], in assay [4] and in assay [5] was inactive.
Take `O=C(N[C@@H](Cc1ccccc1)[C@@H](O)C(=O)N1C[C@@H](O)[C@@H](O)C1)c1cc2cc(Cl)ccc2[nH]1`: the outcome in assay [3], in assay [4] and in assay [5] was inactive.
For `CCCCCCCCCCCCCCCC`, the result in assay [3] and in [4] was inactive.
Regarding `Oc1ccc2ccccc2c1N=Nc1ccccc1`, the outcome in [3], in assay [4] and in assay [5] was inactive.
For `OC[C@@H](O)[C@@H](O)[C@H](O)[C@H](O)CO`, the result in assay [3], in assay [4] and in [5] was inactive.
`O=c1c(O)c(-c2ccc(O)c(O)c2)oc2cc(O)cc(O)c12`: the outcome in [3] and in [4] was inactive.
On to `CCOC(=O)CCC(=O)OCC`, for which the result in assay [3], in assay [4] and in assay [5] was inactive.
As to `Cc1nc(C)nc(N2C[C@@H](C)N(c3ccnc([C@@H](C)O)n3)[C@@H](C)C2)n1`, the result in assay [3], in assay [4] and in [5] was inactive.
On to `CC1=C(/C=C/C(C)=C/C=C/C(C)=C/CO)C(C)(C)CCC1`, for which the outcome in [3], in [4] and in assay [5] was inactive.
Turning to `CCCCCCOCCO`, the result in assay [3] and in assay [4] was inactive.
As for `CC(=O)OC/C=C(\C)CCC=C(C)C`, the outcome in [3] and in [4] was inactive.
On to `CCCCc1ccc2c(n1)[C@@H](c1ccc(OC)cc1C[C@H](C)C(=O)O)[C@H](C(=O)O)[C@H]2c1ccc2c(c1)OCO2`, for which the outcome in assay [3], in [4] and in [5] was inactive.
Take `COc1cccc2c1C(=O)c1c(O)c3c(c(O)c1C2=O)C[C@@](O)(C(=O)CO)C[C@@H]3O[C@H]1C[C@H](N)[C@H](O)[C@H](C)O1`: the half-maximal activity concentration (AC50) in assay [3] was 37.5 µM (active); in [4] it was 90.8 µM (active).
As for `Oc1ccc2c(c1)OC[C@@H](N1CCC(O)(c3ccc(F)cc3)CC1)[C@H]2O`, the result in assay [3], in [4] and in assay [5] was inactive.
For the molecule `NCCO`, the outcome in assay [3], in assay [4] and in [5] was inactive.
Turning to `CCCCCCCCCCCCCO`, the result in [3], in assay [4] and in assay [5] was inactive.
As to `O=C(OCCCCCOC(=O)c1ccccc1)c1ccccc1`, the result in assay [3], in assay [4] and in assay [5] was inactive.
